Compound activity deposited in PubChem BioAssay by National Center for Advancing Translational Sciences (NCATS).
Rows were chosen to be rich in hits. Some 0.43% of all compounds tested hit in one or more screens of this group.
GAA glycogen = alters human alpha-glucosidase cleavage of glycogen; recombinant GAA, glycogen substrate, Amplex Red glucose oxidase fluorescence; Potency, µM (highest dose often 76.4 µM), usual class: inhibitors; 300,000 compounds, 0.38% hits; P10253;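 note: the screen sought inhibitors and activators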
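Natural-substrate format: glycogen cleavage by 4 nM human enzyme, glucose read by Amplex Red coupling (Ex 573, Em 610 nm). Normalized to enzyme and no-enzyme controls.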
GAA spleen mod = lysosomal alpha-glucosidase (human) modulation; P10253; human spleen homogenate, 4-MU-alpha-glucoside fluorescence; Potency, µM (series often up to 79.9 µM), most hits filed as inhibitors; 240,000 compounds, 0.006% hits; AID 2112
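Human spleen homogenate (1 ug) incubated with compounds and 1 mM 4-methylumbelliferyl-alpha-D-glucopyranoside in pH 5.0 citrate/phosphate buffer, 37 C, 40 min. Stopped at pH 10; 4-MU fluorescence (Ex 365/Em 440 nm); AC50 by Hill fit.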
GAA inh = alpha-glucosidase (human) inhibition; P10253; 200,000 compounds, 0.005% hits; purified human GAA, 4-MU-alpha-glucoside fluorescence; Potency, µM (top dose mostly 76.9 µM), actives largely listed as inhibitors
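AC50 values come from Hill fits of compound titrations (up to 77 uM) against 4 nM human enzyme. Substrate 4-methylumbelliferyl-alpha-D-pyranoside at 400 uM, pH 5.0 citrate buffer, 20 min room temperature; fluorescence Ex 365/Em 440 after alkaline stop.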
GLA inh pH 4.5 = inhibitors of human alpha-galactosidase A at pH 4.5; P06280; 230,000 tested, under 10 active; activity change, negative = inhibition, % at 105 µM; purified enzyme, 4-MU-alpha-Gal fluorescence, pH 4.5; AID 1467
N370S GC mod = inhibits or activates N370S mutant glucocerebrosidase. N370S GC spleen homogenate, 4MU-glucoside fluorescence. 330,000 compounds, 0.092% hits. P04062. Potency, µM (titrated, usually from 59.4 µM), usual class: inhibitors
GLA spleen mod = inhibits or activates alpha-galactosidase in human spleen homogenate | Potency, µM (titrated, usually from 80 µM), hits mostly inhibitors | AID 2107 | 240,000 compounds, 0.008% hits | P06280 | human spleen homogenate, 4MU-alpha-Gal fluorescence, 40 min
Target sequence (P06280 32-429 limits assumed): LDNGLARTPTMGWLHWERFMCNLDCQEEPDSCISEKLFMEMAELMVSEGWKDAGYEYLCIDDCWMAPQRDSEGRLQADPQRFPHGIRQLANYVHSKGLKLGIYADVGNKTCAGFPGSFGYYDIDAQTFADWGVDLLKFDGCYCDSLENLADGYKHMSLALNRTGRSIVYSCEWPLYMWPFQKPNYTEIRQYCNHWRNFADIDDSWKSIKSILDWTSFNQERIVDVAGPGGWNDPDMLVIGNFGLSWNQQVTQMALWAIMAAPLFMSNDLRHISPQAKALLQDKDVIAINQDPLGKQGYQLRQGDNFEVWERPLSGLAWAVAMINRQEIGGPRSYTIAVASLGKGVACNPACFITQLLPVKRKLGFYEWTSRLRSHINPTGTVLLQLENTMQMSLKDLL
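Spleen homogenate 1 ug + cpd (titration) + 4-MU-alpha-D-galactopyranoside 1 mM; 37C 40 min; 50 mM citrate/phosphate pH 5.0, 0.01% Tween-20; stop pH 10; fluorescence 365/440; AC50 via Hill.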
Hits are given with their value; i = inactive; ? = inconclusive; nt = no result given; [ ] = dose if it differs, or a comment. Calls come from the whole dose curve; as a rule, active = well fitted curve in the direction sought with a large enough effect; inconclusive = small, poorly fitted or top-dose-only effect, or another doubt; inactive = no such curve, though single readings can be large; an effect the other way counts as inactive or inconclusive.

SMILES	GAA glycogen	GAA spleen mod	GAA inh	GLA inh pH 4.5	N370S GC mod	GLA spleen mod
COc1ccccc1-c1nnc(SCC(=O)c2ccc(Cl)cc2)n1-c1ccccc1	i	nt	nt	nt	nt	nt
CCOc1ccc(Nc2nc(Cc3nnc(SCC(=O)NCc4ccco4)n3CC)cs2)cc1	17.6µM	i	i	i	i	i
CSc1cccc(NC(=O)CNC(=O)c2ccc3c(c2)OCO3)c1	nt	nt	nt	nt	i	nt
COc1ccc(S(=O)(=O)Nc2c(C(=O)O)[nH]c3ccc(OC)cc23)c(OC)c1	?	nt	nt	nt	i	nt
Brc1ccc(-c2nc3ncccn3c2NC2CCCCC2)o1	25.1µM	i	i	i	i	i
Cc1[nH]n(C(C)(C)C)c(=O)c1Sc1ccccc1	15.7µM	i	i	i	i	i
NC12CCc3c(no[n+]3[O-])C1(O)CC(c1ccccc1)=[N+]2[O-] (stereo unspecified)	i	i	i	i	i	i
CCOc1cccc(/C=N/NC(=S)Nc2ccccc2[N+](=O)[O-])c1O	i	i	i	i	i	i
Cn1c(=O)c2sccc2n2c(CCCC(=O)Nc3ccc(F)c(F)c3)nnc12	2µM	nt	nt	nt	nt	nt
Nc1n[nH]c(N)c1N=Nc1ccc2c(c1)OCO2	12.6µM	i	i	i	i	i
Cc1ccc(C)c2sc(N)nc12	i	i	i	i	i	i
COc1c(F)c(F)c(C(=O)Nc2ccc(N3CCN(C(C)=O)CC3)c(Cl)c2)c(F)c1F	i	i	i	i	11.2µM	i
Cc1ccc2nc3c(c(Nc4ccc(O)cc4)c2c1)CCC3	12.6µM	nt	nt	nt	?	nt
C=C(C)C(=O)OCCOC(=O)C(=C)C	nt	i	nt	nt	i	i
COc1cc(CNc2ccc3[nH]c(=O)[nH]c3c2)ccc1OCc1ccccc1F	5.62µM	nt	nt	nt	i	nt
NOCc1ccccc1	nt	i	nt	nt	i	i
CCCN1CCC(=O)N(C(CSc2ccc(Br)cc2)CC(C)C)CC1 (stereo unspecified)	nt	i	nt	nt	i	i
CC1=Nc2ccccc2N=C(N)C1c1ccccc1 (stereo unspecified)	16µM	i	i	i	i	i
COc1ccc(C(=O)NNC(=S)NC(=O)c2cccnc2)cc1	39.5µM	i	i	i	i	i
CCCc1cc(=O)oc2cc(OCC(=O)NC(Cc3c[nH]c4ccc(O)cc34)C(=O)O)c(Cl)cc12 (stereo unspecified)	7.94µM	nt	nt	nt	i	nt
Oc1ccccc1N=Cc1ccc[nH]1	2.82µM	i	i	i	i	i
COC(=O)[C@H](CC(C)C)NC(=O)c1ccc(NC[C@@H](N)CS)cc1-c1cccc2ccccc12	nt	i	nt	nt	i	i
CC[C@H](C)[C@H](NC(=O)[C@H](C)NC(=O)CNC(=O)[C@H](CCCCN)NC(=O)[C@H](CC(N)=O)NC(=O)[C@H](CO)NC(=O)CN)C(=O)N[C@H](C(=O)NCC(=O)N[C@@H](CC(C)C)C(=O)N[C@@H](CCSC)C(=O)O)[C@@H](C)CC	nt	i	nt	nt	i	i
CN(C)c1c(N)c(=O)oc2ccccc12	?	i	i	i	i	i
O=C(O)C1CC(CCCP(=O)(O)O)CCN1 (stereo unspecified)	nt	i	nt	nt	i	i
SMILES	GAA glycogen	GAA spleen mod	GAA inh	GLA inh pH 4.5	N370S GC mod	GLA spleen mod
COc1cc(/C=N/N(C)C)cc(Br)c1O	4.47µM	i	nt	i	i	i
COc1ccc(NC(=S)NNC(=O)c2cccnc2)cc1OC	3.95µM	i	i	i	i	i
COc1ccc(/C=N/Nc2cc(C)nc(N3CCOCC3)n2)c(OC)c1	i	i	nt	i	i	i
c1ccc(CNc2nc(-c3ccoc3)nc3ccccc23)cc1	nt	i	nt	nt	?	i
CN1C(=O)N(C)C2=NNC=NC2(O)C1=O (stereo unspecified)	nt	i	nt	i	i	i
COc1ccc2c(c1)c(C(=O)N/N=C/c1ccc(Br)cc1)c(C)n2C	i	i	nt	i	i	i
O=S(=O)(Nc1ccccc1O)c1ccc(Cl)nc1	20µM	i	nt	i	i	i
COc1cc(-c2nc3cnccn3c2Nc2ccc(C)cc2)ccc1O	11µM	i	i	i	i	i
COC(=O)C1C(O)CC[C@H]2CN3CCc4c([nH]c5ccccc45)C3C[C@H]12 (stereo partly specified)	nt	i	nt	i	?	i
N#Cc1c(Cl)cccc1N1CCC(C(N)=O)CC1	4.43µM	i	nt	i	i	i
CCN(CC)c1ccc(NC(=S)NC(=O)c2cccs2)cc1	14µM	i	i	i	?	i
CCCNC[C@H](O)COc1ccccc1C(=O)CCc1ccccc1	nt	i	nt	i	i	i
Nc1c(N)c2ccccc2oc1=O	7.1µM	i	i	i	i	i
Cc1[nH]c2ccccc2c1/C=N/Nc1nc2ccccc2[nH]1	?	i	nt	i	i	i
CCCCN(CC)S(=O)(=O)c1ccc(C(=O)N(CCCN(C)C)c2nc3cc(C)cc(C)c3s2)cc1	i	i	i	i	?	i
NCCCCCCCCCCNCCCN	nt	i	nt	nt	i	i
CCn1c(SCC(=O)c2ccc(O)c(O)c2)nnc1-c1ccccc1OC	25µM	i	i	i	i	i
O=c1c(O[C@@H]2O[C@H](CO)[C@@H](O)[C@H](O)[C@H]2O)c(-c2ccc(O)cc2)oc2cc(O)cc(O)c12	nt	i	nt	nt	i	i
O=C1NC(=O)/C(=C\c2ccc(O)cc2O)S1	2.8µM	i	?	i	i	i
C=CCc1c(C)nc(-c2ccccc2)nc1N/N=C(\C)c1ccc(N)cc1	?	i	i	i	12.6µM	i
CC(C)[N+]1(C)[C@@H]2CC[C@H]1CC(OC(=O)[C@@H](CO)c1ccccc1)C2 (stereo partly specified)	nt	i	nt	i	i	i
CCc1cc(-c2n[nH]c(C)c2-c2nc3ccccc3n2C)c(O)c(CN2CCN(C)CC2)c1O	8.9µM	i	i	i	i	i
c1ccc(N2CCN(c3ncccn3)CC2)cc1	i	i	i	i	i	i
O=C1c2ccccc2C(=O)N1Cc1cc(Cl)c(O)c([N+](=O)[O-])c1	i	nt	nt	nt	i	nt
